Sampled rows, rich in hits. Any-hit rate of the full collection: about 6.7%.
Bead autofluor: compound fluorescence in toxin protease inhibitor counterscreen; compound autofluorescence counterscreen, microsphere flow cytometry; active compounds read high; fluorescence intensity (no concentration beside the values); 360,000 tested, 3.1% active; in the data active = fluorescence intensity above about 16000; inconclusive = no clear call, values can overlap the other calls
FBA Mtb inh: inhibits M. tuberculosis FBA enzyme | P9WQA3 | purified M. tuberculosis FBA, fluorescence read-out | 360,000 tested, 2.3% active | inhibition, % at 1 µM; in the data active = inhibition above about 27%;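 also: 0% = vehicle and 100% = reference inhibitor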
Target sequence (P9WQA3 whole entry, looked up): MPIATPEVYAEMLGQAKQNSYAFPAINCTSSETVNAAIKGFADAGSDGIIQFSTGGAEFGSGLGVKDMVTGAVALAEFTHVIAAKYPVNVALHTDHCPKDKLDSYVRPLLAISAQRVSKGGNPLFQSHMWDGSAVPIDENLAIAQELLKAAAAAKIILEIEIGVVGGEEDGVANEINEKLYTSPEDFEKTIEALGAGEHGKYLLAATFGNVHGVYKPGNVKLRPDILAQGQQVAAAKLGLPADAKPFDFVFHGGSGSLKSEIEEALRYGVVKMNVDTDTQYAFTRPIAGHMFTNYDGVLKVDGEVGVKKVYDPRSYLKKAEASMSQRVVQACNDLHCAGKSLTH
BoNT F protease: blocks Botulinum neurotoxin F light chain protease; Multiplex microsphere protease cleavage assay, flow cytometry; inhibition, % at 10 µM; 360,000 tested, 0.22% active; in the data active = inhibition above about 35%, passing the limit was not always enough; inconclusive = no clear call, values can overlap the other calls; also: plate controls were buffer without enzyme for full effect and enzyme alone for no effect
GDH-TPI counter-1: counter-screen for M. tuberculosis FBA inhibitors: GDH-TPI coupled enzymes. GDH-TPI coupled enzyme counterscreen, NADH absorbance. inhibition, % at 4.8 µM. 360,000 tested, 1.2% active; in the data active = inhibition above about 30%;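 also: 0% = DMSO wells and 100% = wells lacking the enzyme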
Anthrax LF inh2: blocks Bacillus anthracis lethal factor protease. multiplex microsphere protease cleavage assay, LF. inhibition, % at 10 µM. 360,000 tested, 0.12% active; also: plate controls were buffer without enzyme for full effect and enzyme alone for no effect
BoNT-A LC inh2: blocks Botulinum neurotoxin A light chain protease. multiplex microsphere protease substrate cleavage, flow cytometry. inhibition, % at 10 µM. 360,000 tested, 0.17% active. AID 588499; also: plate controls were buffer without enzyme for full effect and enzyme alone for no effect
Mtb FBA confirm: confirmation of M. tuberculosis fructose-bisphosphate aldolase inhibitors; shares compounds with FBA Mtb inh; purified M. tuberculosis FBA, fluorescence read-out; inhibition, % at 1 µM; 5,600 tested, 78% active; AID 651616; in the data active = inhibition above about 27%;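 also: 0% = vehicle wells and 100% = reference inhibitor wells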
GDH-TPI counter-2: inhibits GDH-TPI coupling enzymes, flagging Mtb FBA hits; shares compounds with FBA Mtb inh; GDH-TPI coupled enzyme counterscreen, fluorescence; inhibition, % at 1 µM; 5,600 tested, 81% active; AID 652141; in the data active = inhibition above about 10%
Starred values were filed as active, the others as inactive; ? = inconclusive; / = no result shown; + = active, no number. Rule as the data show it, unless noted: active = inhibition above about 30%; inconclusive = no clear call, values can overlap the other calls; inactive = below that.

SMILES	Bead autofluor	FBA Mtb inh	BoNT F protease	GDH-TPI counter-1	Anthrax LF inh2	BoNT-A LC inh2	Mtb FBA confirm	GDH-TPI counter-2
COC(=O)c1ccc2c(c1)C(C)(C)C(/C=C/c1ccc(OC)c(OC)c1OC)=[N+]2C	2506	47*	-23	5	-4	0	78*	57*
COc1ccc(-c2cc(C(=O)NC3CCCC3)c3ccccc3n2)cc1	3427	41*	?	21	-10	-3	72*	55*
CCc1c(C2(O)CCCCC2)[nH]c2cnccc12	3412	78*	-10	10	-4	0	+	170*
Cc1ccc(S(=O)(=O)N2CCN(c3ncccn3)CC2)c(C)c1	3905	-1	?	4	-7	-1	/	/
COc1ccc(CCNC(=O)COc2ccc(S(=O)(=O)N3CCOCC3)cc2C)cc1	4665	105*	1	0	0	-1	126*	104*
CCCNC(=O)COc1cccc(C(=O)NCc2ccccc2)c1	1988	4	-7	6	2	0	/	/
CCNc1nc2c(c(=O)[nH]c(=O)n2C)n1CCCc1ccccc1	3889	-2	?	-22	-2	1	/	/
Nc1ccc(CC(N)c2csc(Nc3nncc4ccccc34)n2)cc1 (stereo unspecified)	3485	-1	-17	-4	-9	0	/	/
O=c1[nH]c2cc3c(cc2cc1C(c1nnnn1CC1CCCO1)N1CCCC1)OCO3 (stereo unspecified)	7833	29*	1	21	1	0	+	+
Cc1nnc(NC(=O)c2sc3nc(-c4cccs4)cc(C(F)(F)F)c3c2N)s1	14974	33*	26	43*	11	10	5	2
O=C(COc1ccc2c(c1)oc(=O)c1ccccc12)NCCN1CCOCC1	5040	91*	2	5	-1	1	128*	105*
CCN(CC)CC(=O)Nc1cc(N(C)C)nc2ccccc12	?	36*	?	38*	-8	2	30*	26*
CNC(=O)c1cc(S(=O)(=O)Nc2ccc3c(c2)OCCO3)ccc1C	4291	0	?	0	-3	-3	/	/
Cc1cc(NC(=O)c2ccccc2NS(=O)(=O)c2c(C)c(C)cc(C)c2C)no1	9309	18	-1	16	2	0	/	/
OCc1ccc(-c2nn(Cc3ccccc3)c3ccccc23)o1	4113	58*	-5	18	-8	0	82*	67*
CCN(CC)c1cc(C)c(C#N)c2nc3ccccc3n12	4281	23	?	-14	-11	-8	/	/
COc1cc2c3c([nH]c2cc1F)C(=O)NCC3	3483	102*	4	-4	-2	0	71*	46*
COc1ccccc1/C=N/N=C(/N)N[N+](=O)[O-]	4118	-3	-11	23	-2	1	/	/
COc1ccc(-c2cc(C(=O)N3CCC4(CC3)OCCO4)c3ccccc3n2)cc1	4636	110*	-2	21	-1	-2	-1	1
CCCN(C(=O)CSCc1c(C)noc1C)c1c(N)n(Cc2ccccc2)c(=O)[nH]c1=O	6145	1	-3	-7	2	0	/	/
CCn1nnc(NC(=O)COc2ccc(C3CCCCC3)cc2)n1	10985	0	3	-10	-2	0	/	/
NC1=NN=C(N2N=C(c3ccc(Br)cc3)CC2(O)C(F)(F)F)n2ncnc2C1 (stereo unspecified)	3270	56*	1	5	-2	0	-1	-2
Cn1c(=O)c2c(nc(CN3CCN(C(=O)c4ccco4)CC3)n2Cc2ccccc2)n(C)c1=O	2228	2	-5	5	3	0	/	/
NC(=O)N/N=C/c1sc(=O)n(-c2ccccc2)c1Cl	?	1	?	14	-5	2	/	/
CCc1c(C)c2ccc(OCC(=O)NCC3CCC(C(=O)O)CC3)cc2oc1=O (stereo unspecified)	5900	79*	-2	19	-10	0	56*	36*
SMILES	Bead autofluor	FBA Mtb inh	BoNT F protease	GDH-TPI counter-1	Anthrax LF inh2	BoNT-A LC inh2	Mtb FBA confirm	GDH-TPI counter-2
CC(C)Cc1cc(-c2ccco2)c(C#N)c(N)n1	3315	54*	-3	6	0	0	169*	145*
Cc1cc(C(=O)C(=O)N(C)C)c(C)n1-c1ccc(Cl)c(Cl)c1	2588	3	2	5	2	0	/	/
CCOC(=O)C1CCN(S(=O)(=O)c2ccc3c(c2)CC(=O)N3C)CC1	2787	4	-11	1	-3	0	/	/
O=c1oc2cc(O)ccc2cc1-c1nc2c(s1)CCc1ccccc1-2	4485	38*	7	-7	17	47*	/	+
CCCc1cc(=O)oc2cc(C)cc(OCC(=O)NC3CC3)c12	4683	93*	-14	14	-4	-2	1	2
O=C(O)c1cc(N=Cc2c(O)c3ccccc3oc2=O)ccc1O	3740	8	0	5	-7	-2	/	/
O=C(NCCc1c[nH]c2ccc(Cl)cc12)c1cccnc1	10047	-2	-2	5	0	1	/	/
CCOc1c2ccc(C(=O)NCc3ccc4c(c3)OCO4)cc2nn1CC	3048	51*	-3	8	2	0	102*	84*
CC1CCCCN1Cc1c(O)ccc2c(=O)c(-c3ccc(Cl)cc3)coc12 (stereo unspecified)	3962	52*	-10	9	0	1	123*	103*
CCOC(=O)c1[nH]cnc1C(=O)Nc1cccc(OC)c1	3782	3	0	5	-4	-1	/	/
Cc1nn(-c2ccccn2)c2nc(-c3cccs3)cc(C(=O)NCc3ccco3)c12	2417	48*	-1	30	-1	0	59*	61*
CNC(=S)N1N=C(c2ccc(Br)cc2)CC1c1ccc(N(C)C)cc1 (stereo unspecified)	5318	6	-4	14	-2	0	/	/
COc1ccc(-c2cc3ccc(OC)cc3cn2)cc1	4095	46*	0	1	-2	0	0	-3
Cc1cc(OC(C)C(=O)NCc2ccncc2)c2c(C)cc(=O)oc2c1 (stereo unspecified)	5565	84*	-2	8	0	1	169*	159*
COC(=O)c1c(-c2ccccc2)csc1NC1=NS(=O)(=O)c2ccccc21	1956	1	-4	10	-1	0	/	/
O=C1C=CC(=NN=C(c2ccccc2)c2ccccc2)C=C1	5645	32*	-3	/	-5	0	81*	67*
CCN1CCN(c2nc3c(C)cccn3c(=O)c2/C=C(\C#N)C(=O)NCCOC)CC1	4119	97*	-8	16	-9	-2	63*	45*
COCC(=O)N(Cc1cc2ccc(C)cc2[nH]c1=O)c1ccc(OC)cc1	23081*	62*	1	8	-2	?	139*	128*

Compound activity: PubChem, several laboratories
